This note sets out measurements from ChEMBL document CHEMBL4513216, “Probing the Open Global Health Chemical Diversity Library for Multistage-Active Starting Points for Next-Generation Antimalarials” (ACS Infect Dis, 2020).

Out of some 68,000 compounds screened, about 2,700 (4%) showed an effect of 50% or more. Only a selection was taken, and strong results are over-represented in it overall.

For this assay, the system named is Plasmodium berghei. In words: Screen against P. berghei liver stage (PbLuc), transformed with Luciferase, at 2uM. It counts as functional, HepG2. Conditions: tested at 2 uM.
As to `CC(C)CN1CC[C@@H]2[C@H](CC1)N(S(C)(=O)=O)CCS2(=O)=O`, the INHIBITION is 30.95%. On to `COCCn1ccnc1C1CCN(C(=O)c2cccc(COC)n2)CC1`, for which the INHIBITION came out at -2.69%.

Take `OCC1(O)CCN(Cc2noc(-c3ccccc3)n2)CC1`: the INHIBITION was 26.3%. For `N#Cc1ccc(OCC(O)CN2CCN(c3nccs3)CC2)cc1` (stereo not given), the INHIBITION is recorded as 2.2%. Under `CCOc1c(OC)cc(C=Cc2ncc(C(=O)NC)s2)cc1OC` stands 39.56%; under `COCCC1(CNC(=O)NCC2CCCN(C)C2)CCCC1` (stereo not given), -24.61%; under `Cc1cc2nc(C(C)C)cc(N(C)CC3CCN(C(C)C)C3)n2n1` (stereo not given), 5.93%. Take `Cc1cnc2c(S(=O)(=O)NCC3CC3)cccc2c1`: the INHIBITION is recorded as 51.94%. Regarding `COc1ccc(N2CCN(C(=O)CCc3n[nH]c(C)n3)CC2=O)cc1`, the INHIBITION amounted to 62.3%. With `NC(=O)CC1CC2(CCNCC2)c2cc(F)ccc21` (stereo not given), the INHIBITION worked out at -8.62%.

With `Cn1cnc(S(=O)(=O)NCC2(O)CCc3ccccc32)c1` (stereo not given), the INHIBITION is 30.34%. The figure for `CNC(=O)[C@@]12CCO[C@@H]1CCN(Cc1ccc3c(c1)OCO3)C2` is 39.02%. `O=c1[nH]nc2nc(N3CCOCC3)ccn12`: the INHIBITION was determined as -60.22%. For `O=C(CC1CC1)N1Cc2nccn2CC(COc2cccnc2)C1` (stereo not given), the INHIBITION is 23.97%. On to `CC1CN(S(=O)(=O)c2ccc(C(=O)NCC(F)F)cc2)CCCO1` (stereo not given), for which the INHIBITION worked out at 9.21%.

Regarding `O=C(NCCCc1nc(=O)[nH][nH]1)Nc1cccc(F)c1`, the INHIBITION was determined as 52.85%. Under `CS(=O)(=O)N1CCC(NC(=O)COc2ccc(Cl)cc2)CC1` stands 54.86%; under `O=C(Cc1cccnc1)N1CCCC(n2cncn2)C1` (stereo not given), -7.82%; under `Cc1ccc(CS(=O)(=O)CC(=O)NCc2ccccc2F)cc1`, 26.74%. In the case of `CCOCC1c2c(cnn2CC2CC2)CCN1Cc1nccs1` (stereo not given), the INHIBITION is 26.64%. Under `Cc1ccc(-c2nc(CN3CCn4c(nnc4C4CC4)C3)cs2)o1` stands -110.74%.

Consider `COC(=O)c1ncccc1N1CCCCC1`, for which the INHIBITION stood at -18.04%. In the case of `Cc1cc(C(=O)N2CC[C@@H]3CN(CCC(C)C)S(=O)(=O)[C@@H]3CC2)no1`, the INHIBITION is given as 36.44%. On to `Cc1ccc(NC(=O)CNC(C)CN2CCCCC2)c(F)c1` (stereo not given), for which the INHIBITION was 64.35%.

Consider `NC(=O)c1ccc(NC2CCOC3(CCCC3)C2)nn1` (stereo not given), for which the INHIBITION is -0.45%. Under `CNS(=O)(=O)CCCN1CCCN(Cc2ccccc2)CC1C` (stereo not given) stands 32.03%; under `CCc1nnc(Nc2cccc(C3CCN(CC4CC4)CC3)n2)s1`, 20.71%. The figure for `Nc1ccnc(N2CCCC(CO)(Cc3cccc(Cl)c3)C2)n1` (stereo not given) is 57.51%; for `CCC(CC)n1nc(C)cc1NC(=O)C1CCCO1` (stereo not given) it is 53.61%; for `CNC(=O)C1(c2cnccn2)CCCN1C(=O)c1ccn(C)n1` (stereo not given) it is 43.89%.

`CCCSCC(=O)N1C[C@H]2CC[C@@H](C1)N(Cc1ccccn1)C2=O`: the INHIBITION was 60.9%.

In the case of `Cc1cnn(CC2CN(CCCc3nc4ccccc4o3)CCO2)c1` (stereo not given), the INHIBITION came out at 5.14%.

As to `Cc1nc(C)n(CC2CCCCN2c2ccnc(-c3ccccc3)n2)n1` (stereo not given), the INHIBITION stood at -22.89%. `CN(C(=O)c1cccn1C)C1CCC(NC(=O)OC(C)(C)C)CC1` (stereo not given): the INHIBITION was determined as 62.51%. In the case of `CN(C)C(=O)N1CCN(c2ccc3ccc(C(=O)NC4CC4)cn23)CC1`, the INHIBITION is given as 23.26%. Under `CCc1cc(NC2CCOCC2)n2nc(C)c(C)c2n1` stands -35.61%; under `COc1ccc(CC(=O)N2CCCC(n3nc(C)cc3C)C2)cc1` (stereo not given), 52.87%. Turning to `O=C(O)c1ccn(COc2c(Cl)cccc2Cl)n1`, the INHIBITION was determined as 10.62%. Regarding `Cc1cn(Cc2ccc(F)c(F)c2)nc1N`, the INHIBITION amounted to 17.69%.

On to `Cn1cc(CN(CC2(O)CCNC2)C2CCCCC2)cn1` (stereo not given), for which the INHIBITION stood at 60.64%. In the case of `Fc1cccnc1O[C@H]1CN(Cc2ccoc2)[C@@H]2CCCO[C@H]12`, the INHIBITION is -0.18%. In the case of `c1csc(C2(NCc3csc(C4CC4)n3)CCCC2)n1`, the INHIBITION is on record as -56.92%.

As to `Fc1cccc2ncnc(NCCCc3ccncc3)c12`, the INHIBITION was 54.3%. As to `N#Cc1ccc(CS(=O)(=O)NC(=O)c2ccc3c(c2)COC3)cc1`, the INHIBITION was determined as -14.32%. On to `N#Cc1c(N2CCCN(C3CCOCC3)CC2)nc2ccccn12`, for which the INHIBITION is on record as 14.2%.

As for `CSc1ccsc1C(=O)NC(C)c1ccc2c(c1)CCC(=O)N2` (stereo not given), the INHIBITION is recorded as 0.48%. As to `CC1CCN(S(=O)(=O)N2Cc3ccccc3C[C@H]2C(N)=O)CC1`, the INHIBITION is 21.37%. For the molecule `COc1cc(C(=O)N(Cc2cnn(C)c2)C(C)C)ccc1OC(C)C`, the INHIBITION is given as -31.57%. Turning to `CCOc1ncccc1CNS(=O)(=O)c1ccc2c(c1)CCCC(=O)N2`, the INHIBITION was 20.35%. As to `O=C(c1ccoc1)N1CCn2cnc(COCC3CC3)c2C1`, the INHIBITION is 41.79%. For the molecule `O=S(=O)(c1ccccc1)N1C[C@@H]2COC[C@]2(CN2CCOCC2)C1`, the INHIBITION was 29.19%. As to `O=C(NCCn1ccnc1)N1CCN(Cc2ccsc2)CC1`, the INHIBITION came to -1.3%.

For `O=C(NCCc1nnc2n1CCC2)N1CCC2(CCCCC2)C1`, the INHIBITION turned out to be -9.03%.

With `O=c1[nH]c2cn(-c3cccc(Cl)c3)c(=O)n2n1Cc1cccc(F)c1`, the INHIBITION was 42.62%. As to `CS(=O)(=O)CCN1CC(c2ccccc2)(c2ccccc2)CCC1=O`, the INHIBITION was 19.12%. In the case of `O=C(N1CCCCC1)N1CCN(c2ccc(Cl)nn2)C(=O)C1`, the INHIBITION is 34.52%. The figure for `COc1cc(C)c(CN2CCc3nc4ccsc4c(=O)n3CC2)cc1C` is 36.56%.

With `CNS(=O)(=O)c1cccc(CNc2ncccn2)c1`, the INHIBITION was found to be -18.94%. In the case of `CN(CCC(O)c1ccccc1)c1cc(N2CCOCC2)ncn1` (stereo not given), the INHIBITION came out at -3.38%. The figure for `CC(C)(C)n1nnnc1CN(Cc1ccccc1)Cc1ccc(Cl)cc1` is 8.33%. The figure for `CCOCc1nc2c(c(NCCNC(C)=O)n1)CCN(C(C)=O)CC2` is 18.28%; for `COCC(=O)NCc1cccc(Br)c1` it is 0.26%; for `CC(C)NC(=O)C1CCc2nnc(CNC(=O)C3CC3)n21` (stereo not given) it is 52.23%. Under `CN(Cc1ccccc1)C(=O)[C@@H]1Cc2[nH]cnc2CN1C` stands 4.59%; under `Cn1cc(-c2nc(CN3CCc4c(ncn4C)C3)cs2)cn1`, 14.06%; under `Fc1ccc(CN2CCC3(CC2)CCN(c2ncccn2)CC3)cc1`, 26.94%.

For the molecule `O=C1N(CC2CCCC2)CCC12CCN(c1ncc(F)cn1)CC2`, the INHIBITION worked out at 61.15%. For the molecule `Cc1ccc2nc(C3CCCN3Cc3nnc(C)s3)[nH]c2c1` (stereo not given), the INHIBITION stood at 78.16%.

As to `O=C(NCC1(O)COCCN(Cc2ccc(O)cc2)C1)c1cnccn1` (stereo not given), the INHIBITION is given as 30.1%.

On to `CCS(=O)(=O)N1CCc2c(nc(C3CCCN3)nc2NC)C1` (stereo not given), for which the INHIBITION amounted to 40.35%. On to `c1cnc(N2CCC3(CCCN(Cc4ccncc4)C3)CC2)nc1`, for which the INHIBITION worked out at 4.89%. Under `CN(Cc1cccc(F)c1)C(=O)CN1CCCCC1Cn1cncn1` (stereo not given) stands 3.3%; under `O=C(Cn1cc(Cl)cn1)N1CCCC(c2cc3ccccc3cn2)C1` (stereo not given), 36.98%; under `Cc1nc[nH]c1C(=O)N1CCCC2(CN(C)C(=O)O2)C1` (stereo not given), 1.06%. `CCc1ncc(C(=O)NCCNc2ccncc2)s1`: the INHIBITION is recorded as -23%. As to `O=C(COc1ccc(F)cc1F)N1CCOCC(O)(CN2CCCC2)C1` (stereo not given), the INHIBITION came to 9.43%. For the molecule `CCOCC(=O)NCc1cc(C2CC2)n(C2CCCC2)n1`, the INHIBITION turned out to be 6.9%. Under `COc1ccc(-c2noc([C@@H]3C[C@@H](O)CN3C3CCOCC3)n2)cc1` stands 38.62%; under `CC(=O)N1CCC(C(=O)c2cc(C)cnc2N)CC1`, 27.16%; under `CNC(=O)c1noc(CN2CC[C@](C)(O)[C@H](C)C2)n1`, -44.85%. For the molecule `Cc1ccc(CN(Cc2ccccn2)C(=O)C2CCCCCN2C)s1` (stereo not given), the INHIBITION is -42.41%. As to `CSCCc1ccc(NC(=O)NC(C)Cn2cncn2)cc1` (stereo not given), the INHIBITION amounted to 60.34%. Turning to `O=C(c1ccn(-c2cccc(F)c2)n1)N1CCN(CC2CC2)CC1`, the INHIBITION was -40.27%. Regarding `CCS(=O)(=O)N1CCC(c2nnc(C(F)(F)F)o2)CC1`, the INHIBITION is reported as 14.97%.

As for `COc1ccc(CN2CCO[C@H]3[C@H](OCc4ccncc4)CC[C@@H]32)cc1`, the INHIBITION is given as -3.18%. `Cn1ncc2c1CCCC2NCc1ccc(Br)s1` (stereo not given): the INHIBITION is 54.86%. Take `Cc1cccc(CNC2CC3(CCN(CCO)CC3)c3ccccc32)n1` (stereo not given): the INHIBITION is recorded as 34.02%. Consider `Cc1ccc2cc(C3(O)CCN(C(=O)[C@@H]4CCCCN4)CC3)ccc2n1`, for which the INHIBITION worked out at 53.98%. Take `CN1CCN(C(=O)C[C@@H]2COC[C@H]3CN(c4ccncn4)C[C@@H]23)CC1`: the INHIBITION worked out at -69.07%. Take `O=C1CSC(c2ccc(O)cc2)c2sccc2N1` (stereo not given): the INHIBITION turned out to be 17.94%. Under `O=C1[C@H]2CN(CC3CCOCC3)C[C@H]2CN1Cc1cccc(F)c1` stands 14.13%. `CCc1ccsc1C(=O)N(C)CCc1ccncc1`: the INHIBITION came to 70.66%.

For the molecule `CCOc1ccccc1C(=O)NC(CC(=O)O)c1cccs1` (stereo not given), the INHIBITION was -23.34%. The figure for `CC(=O)NC(C)(C)c1noc(C2(C#N)CCCCC2)n1` is 22.41%. Under `Cc1cc(C)c2c(c1)NC(=O)C2CC(=O)O` (stereo not given) stands 33.22%; under `COc1ncc(-c2nccn2CCN(C)C)cn1`, -37.29%; under `O=C(NC1CC1)C1CN(Cc2ccc3c(c2)OCCO3)CCN1` (stereo not given), 54.73%. As for `Cc1ccc(N2CCCC(NCC(=O)Nc3cc(C)no3)C2)nn1` (stereo not given), the INHIBITION is listed as 6.3%. For the molecule `Cc1ccc(CNC(C)c2ccc3[nH]c(=O)[nH]c3c2)s1` (stereo not given), the INHIBITION was 74.87%. Consider `CCc1ccc(CNC(=O)CCNc2ncccn2)s1`, for which the INHIBITION is given as -18.99%. On to `O=C(Nc1cccc(CNCc2ccsc2)c1)C1CC1`, for which the INHIBITION was 30.92%. Consider `COC(=O)c1cccc2nc([C@H]3CCN(Cc4ccccc4C)C3)oc12`, for which the INHIBITION amounted to 33.14%. For the molecule `COc1ccc2c(c1)CCCN2Cc1nc2c(cnn2C)c(=O)[nH]1`, the INHIBITION came to -70.71%. With `O=C(NCc1ccccn1)C1CN(c2nc3ccccc3s2)CCN1` (stereo not given), the INHIBITION came to 56.21%.

For `O=C1N(CC2CCCCC2)CCCC1(O)CN1CCc2[nH]ncc2C1` (stereo not given), the INHIBITION is listed as 29.9%.
